From PubChem BioAssay (NCI)
The panel holds about 83,000 compounds, 20% with a hit somewhere; the sample as a whole holds those more often.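 For each line, cells grew in 96-well plates with the test compound present at a single concentration for 48 hours.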 A number with no mark means an inactive call. Calls of active or inactive are those of the source. How the source made its calls: active means growth percent below 10; inactive means the rest.

Legend:
Test in all cases: NCI-60 one-dose screen, 48 h (100 = growth as untreated, 0 = no growth, -100 = all killed)
Details in all cases: 10 µM unless noted
NCI-H23 lung = system: NCI-H23 lung
NCI-H226 lung = system: NCI-H226 lung
NCI-H322M lung = system: NCI-H322M lung
HOP-62 NSCLC = system: HOP-62 NSCLC
NCI-H460 lung = system: NCI-H460 lung
NCI-H522 lung = system: NCI-H522 lung
A549/ATCC NSCLC = system: A549/ATCC NSCLC
786-0 renal = system: 786-0 renal
COLO 205 colon = system: COLO 205 colon
DU-145 prostate = system: DU-145 prostate
K-562 leukemia = system: K-562 leukemia
MALME-3M melanoma = system: MALME-3M melanoma
MDA-MB-231 breast = system: MDA-MB-231 breast
RXF 393 renal = system: RXF 393 renal
SF-268 CNS = system: SF-268 CNS
SF-295 CNS = system: SF-295 CNS
SF-539 CNS = system: SF-539 CNS
UACC-257 melanoma = system: UACC-257 melanoma
M14 melanoma = system: M14 melanoma

| SMILES | growth (NCI-H23 lung) | growth (NCI-H226 lung) | growth (NCI-H322M lung) | growth (HOP-62 NSCLC) | growth (NCI-H460 lung) | growth (NCI-H522 lung) | growth (A549/ATCC NSCLC) | growth (786-0 renal) | growth (COLO 205 colon) | growth (DU-145 prostate) | growth (K-562 leukemia) | growth (MALME-3M melanoma) | growth (MDA-MB-231 breast) | growth (RXF 393 renal) | growth (SF-268 CNS) | growth (SF-295 CNS) | growth (SF-539 CNS) | growth (UACC-257 melanoma) | growth (M14 melanoma) |
| --- | --- | --- | --- | --- | --- | --- | --- | --- | --- | --- | --- | --- | --- | --- | --- | --- | --- | --- | --- |
| CCN(CC)c1cc(C)c(Cc2c(OC)ccc3ccccc23)cc1C | 93.7% | 92.3% | 96.9% | 85% | 95.1% | 74.7% | 82.8% | 100% | 96.7% | 105% | 84.7% | 102% | 98.6% | 101% | 95.7% | 103% | 103% | 96.8% | 90.8% |
| COc1cc2ncnc(Nc3ccc(S(=O)(=O)Nc4cc(C)on4)cc3)c2cc1OCCCN1CCN(c2ccc([N+](=O)[O-])cc2)CC1 | 103% | 107% | 103% | 106% | 110% | 94.7% | 106% | 109% | 105% | 112% | 120% | 104% | 97.9% | 115% | 102% | 109% | 102% | 107% | 98.4% |
| CC(C)[C@@]12C[C@@H](OC(=O)C3CO3)[C@@](C)(O1)[C@@H]1CC[C@@H](C)[C@H]1[C@@H]2OC(=O)/C=C/c1ccccc1 (some centres not stated) | 85.9% | 68.3% | 83.9% | 76.6% | 101% | 72.8% | 75.7% | 95.5% | 107% | 107% | 105% | 84% | 76.6% | 67% | 67.2% | 101% | 90.7% | 74.7% | 101% |
| COc1ccc(Oc2nc(Nc3ccc(N4CCOCC4)cc3)ncc2NC(=O)Nc2cccc(OC)c2)cc1 | 72.2% | 42.1% | 53.3% | 64.7% | 41.5% | 23.7% | 41.7% | 80.7% | 17.8% | 47.5% | 57% | 69.7% | 28.8% | 39.4% | 74.4% | 81.1% | 28.3% | 91.5% | 71.9% |
| COC(=O)CSc1ccc(Cl)cc1 | 102% | 123% | 102% | 107% | 109% | 92.2% | 98% | 95.3% | 108% | 111% | 89.6% | 95.5% | 116% | 136% | 119% | 107% | 97.3% | 104% | 103% |
| CCCCc1nc(Cl)c(C2CC(c3ccc(S(N)(=O)=O)cc3)=NN2c2ccc(C#N)cc2)[nH]1 (configuration not stated) | 98.5% | 79.6% | 81.3% | 90.5% | 95.5% | 68% | 94.6% | 84.6% | 87.8% | 104% | 69.5% | 105% | 88% | 81.1% | 91.9% | 97.9% | 99.9% | 86.2% | 88.1% |
| O=[N+]([O-])c1ccc(N=Nc2c(NNc3ccc([N+](=O)[O-])cn3)cc(S(=O)(=O)O)c3ccccc23)nc1 | 81.2% | 95.8% | 60.8% | 85.5% | 63.7% | 84.9% | 89.2% | 109% | 106% | 74.9% | 94.3% | 129% | 57% | 120% | 63.9% | 114% | 89.3% | 101% | 60.6% |
| COc1cccc(/C(C)=N/NC(=O)CSc2nc3ccccc3c(=O)n2CCc2ccc(S(N)(=O)=O)cc2)c1 | 31.6% | 89.1% | 58.2% | 35% | -53.2% (active) | 42.2% | 15.6% | -26.9% (active) | 42.9% | 18.4% | 32% | -15.2% (active) | -25.5% (active) | 57.9% | 36.1% | 44% | -18.1% (active) | 45.2% | 27.3% |
| CCOC(=O)C(Cc1ccccc1)n1c(O)c(/C=N/c2ncc(Cc3ccc(Cl)cc3Cl)s2)sc1=S (configuration not stated) | 11% | 15.5% | 15.7% | 8.75% (active) | 2.04% (active) | -23.2% (active) | 4.36% (active) | 17.9% | -87% (active) | 26.2% | 2.17% (active) | -9.77% (active) | -18.2% (active) | 2.54% (active) | 24.4% | -4.55% (active) | 15% | -17.9% (active) | 10.8% |
| COc1ccc2nc3ccccc3c(NCc3ccc(Cl)cc3)c2c1 | 28.3% | 48.8% | 24.6% | 42.4% | 12.5% | 34.7% | 23.6% | -76.9% (active) | -61.9% (active) | 21.5% | -30.2% (active) | -81.6% (active) | 24.3% | -24.2% (active) | 53.5% | 25.8% | -5.77% (active) | -52.2% (active) | -86.1% (active) |
| O=C(c1ccccc1)C(CCc1ccccn1)CCc1ccccn1 | 106% | 104% | 117% | 93.1% | 110% | 89.5% | 98.3% | 98.4% | 105% | 101% | 96.2% | 82.4% | 99.5% | 120% | 101% | 110% | 103% | 109% | 93.7% |
| O=C(/C=C/c1cn(-c2ccccc2)nc1-c1ccccc1)OCc1cn(-c2cccc([N+](=O)[O-])c2)nn1 | 91.4% | 97.1% | 94.7% | 81.7% | 93.7% | 60.4% | 67.8% | 91.2% | 89.5% | 103% | 76.2% | 97.9% | 72.8% | 105% | 93.3% | 97.8% | 89.2% | 44.9% | 91.3% |
| CC(C)=CC[C@@H]1CC2(CC=C(C)C)C(=O)C(OC3(C(=O)c4ccccc4)C(=O)C4(CC=C(C)C)C[C@@H](CC=C(C)C)C(C)(C)C(CC=C(C)C)(C4=O)C3=O)(C(=O)c3ccccc3)C(=O)C(CC=C(C)C)(C2=O)C1(C)C (some centres not stated) | 10.3% | -4.96% (active) | 3.49% (active) | 0.307% (active) | -9.89% (active) | -28.8% (active) | 6% (active) | 11.6% | -22.3% (active) | 2.13% (active) | 4.86% (active) | -28.8% (active) | -11.3% (active) | 4.28% (active) | 14.5% | -13.4% (active) | -18.5% (active) | -19.7% (active) | -2.59% (active) |
| COc1ccc(-c2cnc(-c3ccncc3-c3cccc(OC)c3)o2)cc1 | 19.4% | 15.3% | 56.3% | 26.3% | 7.36% (active) | -59.9% (active) | 30.7% | 24.8% | -44.1% (active) | 0.973% (active) | 7.13% (active) | 92% | -9.9% (active) | 43.1% | 18.2% | -8.54% (active) | -0.0741% (active) | 83.6% | 23.9% |
| COc1ccc(C(=O)OC2C(OC3C(O)COC(O[C@H]4C[C@H]5[C@@H]6CC=C7C[C@@H](O)CC[C@]7(C)[C@H]6CC[C@]5(C)[C@H]4[C@H](C)C(=O)CCC(C)C)C3OC(C)=O)OCC(O)C2O)cc1 (some centres not stated) | 2.95% (active) | -14% (active) | 36.9% | -32.2% (active) | -20.3% (active) | -65.7% (active) | -14.3% (active) | -41.2% (active) | -64.3% (active) | 28.5% | -50.3% (active) | -12.7% (active) | 10.6% | -71.9% (active) | -12.6% (active) | -64.5% (active) | -69.8% (active) | -60.3% (active) | -69.3% (active) |
| CCNCCCn1c2c(c3ccc(Cl)cc3c1=O)C(=O)c1cc(OC)cnc1-2 | 28.8% | -6.31% (active) | 45% | -18.8% (active) | -69.9% (active) | -10.2% (active) | 25.7% | -95.4% (active) | 8.78% (active) | -97.4% (active) | -84.2% (active) | 74.2% | -72.6% (active) | 8.86% (active) | -66% (active) | 15.5% | 12% | 65.9% | 40% |
| C=CCOC(=O)C1=C(C)NC2=C(C(=O)CCC2)C1c1ccc(F)cc1 (configuration not stated) | 92.4% | 89.9% | 95.6% | 85.9% | 106% | 82.4% | 97.3% | 99.9% | 103% | 113% | 96.3% | 111% | 98% | 111% | 106% | 102% | 102% | 92.8% | 96.1% |
| CN(C)c1ccc(C2(Cl)c3ccccc3N(C)c3ccccc32)cc1 | 44.2% | 69.1% | 75.9% | 29.9% | 36.9% | 19% | 60% | 62.1% | 43.1% | 50.5% | 51% | 48.5% | 69.1% | 74% | 18.2% | 66.3% | 86.9% | 54.4% | 53.4% |
